Assay outcomes as filed in PubChem.
The list is not random: actives were taken first. Their share in the collection is about 1.3%.
BRCA1 expr up = qHTS Assay to Identify Small Molecule Activators of BRCA1 Expression; actives 1.1% (n = 380,000); AID 624202, 2012; Potency, µM (series often up to 46.1 µM), without a hit: at the highest dose activation, actives largely listed as activators; MCF7-BRCA1-FFLuc reporter, luminescence, 48 h; response scale: scaled: vehicle 0%, 10 µM genistein 100%; also: potency is read from the fitted curve at half-maximal effect; nearly all actives have a fitted effect of over 80% in size
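Using MCF7 cells harboring a BRCA1 firefly luciferase reporter, plated 2 h before compound pinning, the screen measured luminescence after 48 h incubation. Responses were normalized to DMSO and 10 microM genistein, then fitted for concentration-effect.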
PKM2 act = qHTS Assay for Activators of Human Muscle isoform 2 Pyruvate Kinase. Pyruvate kinase PKM (Homo sapiens), P14618. actives 0.34% (n = 260,000). purified PKM2, Kinase-Glo ATP luminescence, activation; response scale: 0% is enzyme alone, no compound. AID 1631, 2009. Potency, µM (highest dose often 57.5 µM), for inactives: top-dose activation, actives largely listed as activators; also: potency is read from the fitted curve at half-maximal effect; % is scaled to controls: 0 for no effect and ±100 for the full control effect; nearly all actives have a fitted effect of over 55% in size
Target sequence (P14618 whole entry, looked up, canonical isoform): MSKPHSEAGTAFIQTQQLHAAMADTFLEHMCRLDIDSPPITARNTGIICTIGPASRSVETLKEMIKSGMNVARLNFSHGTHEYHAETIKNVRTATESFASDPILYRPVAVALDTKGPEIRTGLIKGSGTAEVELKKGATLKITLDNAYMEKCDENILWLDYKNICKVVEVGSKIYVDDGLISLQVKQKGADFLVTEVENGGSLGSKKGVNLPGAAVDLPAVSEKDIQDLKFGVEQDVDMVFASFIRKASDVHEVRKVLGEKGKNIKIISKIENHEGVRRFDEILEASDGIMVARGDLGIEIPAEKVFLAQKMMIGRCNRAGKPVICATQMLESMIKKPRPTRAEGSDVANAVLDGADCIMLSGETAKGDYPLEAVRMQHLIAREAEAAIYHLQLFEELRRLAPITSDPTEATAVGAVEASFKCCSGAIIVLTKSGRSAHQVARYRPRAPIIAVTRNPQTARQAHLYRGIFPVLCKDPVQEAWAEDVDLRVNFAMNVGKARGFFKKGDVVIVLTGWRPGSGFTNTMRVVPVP
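Purified hPK-M2 (>95%) run at intermediate activity with 0.1 mM ADP and 0.5 mM PEP in 50 mM imidazole pH 7.2, KCl, MgCl2; 1 h room temperature. ATP formed read by Kinase-Glo luminescence; normalized to uninhibited and no-enzyme controls.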
Anesthetic bind = qHTS Assay for Identification of Novel General Anesthetics; Ferritin light chain (Equus caballus), P02791; apoferritin/1-aminoanthracene competitive binding, fluorescence; Potency, µM (titrated, usually from 77.5 µM), for the others: top-dose activity change, negative = displacement, most hits filed as inhibitors; actives 0.074% (n = 350,000); also: potency is read from the fitted curve at half-maximal effect; % is scaled to controls: 0 for no effect and ±100 for the full control effect; nearly all actives have a fitted effect of over 20% in size
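10 uM apoferritin + 50% sat. 1-AMA, PBS; cpd 10 min RT; Ex380/Em535 endpoint; normalized to free probe vs complex; 4-param Hill fit; propofol titration as pos. ctrl.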
IL-2 act = qHTS of IL-2 Activators; activation, % (series mostly up to about 46 µM); AID 652025, 2013; IL-2 activation reporter assay, cell-based qHTS; stimulated with anti-CD3/CD4/CD28 beads; in transgenic mouse T cells; actives 0.065% (n = 360,000); in the data active = activation above about 50%; inconclusive = mostly about 30% to 49%; also: 0% is about no effect
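Screening format: compound pinned onto unstimulated transgenic mouse T cells, 60 min incubation, then anti-CD3/anti-CD4/anti-CD28 bead stimulation for 18 hours at 37 degrees C, followed by EGFP and DsRed detection.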
a7 integrin act = qHTS for Activators of Integrin-Mediated Alleviation for Muscular Dystrophy | AID 624291, 2012 | alpha7betagal myoblasts, beta-gal FDG fluorescence, 48 h | Potency, µM (doses to about 38.3 µM), for the others: top-dose activation, actives largely listed as activators | actives 0.064% (n = 350,000);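 also: potency is read from the fitted curve at half-maximal effect; 100% = response of the positive control SU9516; nearly all actives have a fitted effect of over 60% in size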
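alpha7betagal+/- myoblasts (passage 13, 250/well) treated 48 h at 37C with compounds at 1:260 dilution of DMSO stock. Lysed, then beta-galactosidase activity read as FDG fluorescence (ex 480/em 540) after 30 min, with pre-read for autofluorescence.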
* marks the source's active call; other numbers are inactive results; [ ] = remark or other dose. Unless noted, calls follow the shape of the dose curve; as a rule, active = well fitted curve in the direction sought with a large enough effect; inconclusive = small, poorly fitted or top-dose-only effect, or another doubt; inactive = no such curve, though single readings can be large; an effect the other way counts as inactive or inconclusive.

Results for Cc1cc(N2CCN(S(=O)(=O)c3ccc4c(c3)OCCO4)CC2)n2ncnc2n1 ?
BRCA1 expr up: -8%; PKM2 act: 25µM*; Anesthetic bind: -21%; IL-2 act: -1; a7 integrin act: 19%

Results for CN(C)c1ccc(/C=C2\C=Nc3ccccc32)cc1 ?
BRCA1 expr up: 0%

Results for CCc1noc(C)c1C(=O)NCCc1ccccc1 ?
BRCA1 expr up: 10µM*; IL-2 act: 1; a7 integrin act: 2%

Results for CCC(C)c1ccc(O)c(NC(=O)c2cccnc2)c1 (stereo not given) ?
BRCA1 expr up: -50%; PKM2 act: -1%; Anesthetic bind: -8%; IL-2 act: 1; a7 integrin act: -14%

How did O=C(NC1CC1)C1=C[C@@H](c2csc3ccccc23)C[C@@H](OCCCCO)O1 do in these assays?
BRCA1 expr up: -5%; PKM2 act: 14µM*; Anesthetic bind: 2%; IL-2 act: 0; a7 integrin act: -14%

What do the screens show for `COC(=O)C1=NNC2(C)C(=O)N(c3ccc(C)cc3)C(=O)C12` (stereo not given)?
BRCA1 expr up: -5%; PKM2 act: 0%; Anesthetic bind: 5%; IL-2 act: 0; a7 integrin act: 10µM*

How did COc1ccc(-c2ccn(-c3cccc(F)n3)n2)cc1 do in these assays?
BRCA1 expr up: 3.2µM*; PKM2 act: 0%; Anesthetic bind: -21%; IL-2 act: 1; a7 integrin act: 3%

How did COc1ccc(/C=C/C(=O)NC(=S)N2CCOCC2)cc1 do in these assays?
BRCA1 expr up: 75%; PKM2 act: -34%; Anesthetic bind: -5%; IL-2 act: -1; a7 integrin act: -5%

How did CSc1ccc(S(=O)(=O)N2CCN(Cc3ccc4c(c3)OCO4)CC2)cc1 do in these assays?
BRCA1 expr up: -9%; PKM2 act: 7.9µM*; Anesthetic bind: -2%; IL-2 act: 1; a7 integrin act: 3%

What do the screens show for `Cc1nn(-c2ccccc2)c(Cl)c1/C=N/NC(=O)c1ccc(CNc2ccccc2)o1`?
BRCA1 expr up: 0%; PKM2 act: -4%; Anesthetic bind: -10%; IL-2 act: 2; a7 integrin act: 14%

How did CC1CN(c2ncnc3c2cnn3-c2ccc(Cl)cc2)CC(C)O1 (stereo not given) do in these assays?
BRCA1 expr up: 3.2µM*; PKM2 act: 14%; Anesthetic bind: -6%; IL-2 act: 3; a7 integrin act: 3%

Results for CC(=O)N1N=C(c2ccc(C)cc2)OC1c1ccc(C(C)C)cc1 (stereo not given) ?
BRCA1 expr up: 7.9µM*; PKM2 act: -1%; Anesthetic bind: -20%; IL-2 act: 3; a7 integrin act: -30%

What do the screens show for `COCCNC(=O)C1(C(F)(F)F)C/C(=C\Cc2ccccc2)CCCO1` (stereo not given)?
Anesthetic bind: -3%

How did O=C(Nc1nc2ccccc2s1)c1ccc2sc([C@H]3C[C@H](O)[C@@H](CO)O3)nc2c1 do in these assays?
BRCA1 expr up: inconclusive; IL-2 act: 1

How did Nc1n[nH]c(-c2ccc(F)cc2)n1 do in these assays?
BRCA1 expr up: 20%; PKM2 act: 0%; Anesthetic bind: -9%; IL-2 act: -1; a7 integrin act: -17%

How did Cc1ccc(CONC(=O)c2ccc(C)cc2)cc1 do in these assays?
BRCA1 expr up: inconclusive; IL-2 act: -1; a7 integrin act: -28%

What do the screens show for `CCc1ccccc1NS(=O)(=O)c1cc2c(cc1C)n(C)c(=O)c(=O)n2C`?
BRCA1 expr up: 10%; PKM2 act: 4µM*; Anesthetic bind: -23%; IL-2 act: -2; a7 integrin act: -14%

How did c1ccc(OCCNc2ccn3nc(-c4ccccc4)cc3n2)cc1 do in these assays?
BRCA1 expr up: inconclusive; IL-2 act: 0

What do the screens show for `Cc1cc(C)cc(C(=O)NC(=S)Nc2ccc3c(c2)OCCO3)c1`?
BRCA1 expr up: inconclusive; PKM2 act: -4%; Anesthetic bind: 0%; IL-2 act: -5; a7 integrin act: -32%

What do the screens show for `Cc1ccc(NC(=O)c2cc(-n3cnnc3)ccc2Cl)cc1`?
BRCA1 expr up: -4%; PKM2 act: 0%; Anesthetic bind: 1%; IL-2 act: 1; a7 integrin act: -7%
